Compounds with a hit are over-represented: about 1.2% of the library has one in this group of screens.
RXFP1 antag = qHTS Assay for Antagonists of the Relaxin Receptor RXFP1 | HEK293-RXFP1, relaxin-stimulated cAMP HTRF, 30 min; active compounds read low | 350,000 tested, 0.59% active | activity change, negative = inhibition, % at 57.5 µM;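 active = activity change of -60% or lower, but not beyond a set lower limit; inconclusive = change between -60% and -40%, or beyond the set limit; inactive = change above -40%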; note: % is set by controls: 0 for no effect and ±100 for the full control effect
Target sequence (Q9HBX9 whole entry, looked up): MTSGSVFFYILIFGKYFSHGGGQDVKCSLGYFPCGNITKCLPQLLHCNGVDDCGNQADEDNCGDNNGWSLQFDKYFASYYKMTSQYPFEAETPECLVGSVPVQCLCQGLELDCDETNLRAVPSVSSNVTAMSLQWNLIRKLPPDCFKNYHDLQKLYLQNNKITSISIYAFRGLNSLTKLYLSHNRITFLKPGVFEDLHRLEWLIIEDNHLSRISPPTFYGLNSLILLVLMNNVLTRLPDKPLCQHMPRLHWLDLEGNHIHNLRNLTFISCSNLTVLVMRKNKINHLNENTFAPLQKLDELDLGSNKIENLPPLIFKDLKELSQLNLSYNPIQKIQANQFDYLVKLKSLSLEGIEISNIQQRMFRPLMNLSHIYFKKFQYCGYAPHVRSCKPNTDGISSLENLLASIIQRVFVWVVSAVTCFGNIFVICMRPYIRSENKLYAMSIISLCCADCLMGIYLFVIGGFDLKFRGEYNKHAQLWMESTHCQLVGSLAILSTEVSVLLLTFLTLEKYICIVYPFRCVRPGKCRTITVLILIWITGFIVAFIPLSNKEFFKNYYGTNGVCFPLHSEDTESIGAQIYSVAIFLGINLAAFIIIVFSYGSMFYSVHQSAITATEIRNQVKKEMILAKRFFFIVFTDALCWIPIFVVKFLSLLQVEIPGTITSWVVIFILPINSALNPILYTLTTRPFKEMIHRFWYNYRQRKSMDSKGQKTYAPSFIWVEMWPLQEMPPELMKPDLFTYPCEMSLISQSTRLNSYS
gsp ag = qHTS for Agonist of gsp, the Etiologic Mutation Responsible for Fibrous Dysplasia/McCune-Albright Syndrome: qHTS; gsp mutant cells, cAMP HTRF, 30 min; Potency, µM (highest dose often 76.9 µM), for the others: at the top dose activation (cAMP increase), hits mostly activators; 340,000 tested, 0.13% active; active = well fitted activation curve with a large enough effect; inconclusive = small, poorly fitted or top-dose-only effect, or another doubt; inactive = no such curve, though single readings can be large or run the other way; cell line not stated here;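 note: phosphodiesterase inhibitor Ro 20-1724 added with compounds to block cAMP breakdown; potency is the fitted concentration of half-maximal effect; nearly all actives have a fitted effect of over 60% in size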
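Cells in DMEM/10% FBS with G418 were pretreated with compounds in DMSO plus […] (300 uM stock) for 30 min at 37C. cAMP was measured by HTRF (cAMP-d2 plus anti-cAMP antibody-K) after 30 min at room temperature.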
pAkt inh = HTS Assay for Inhibitors of Akt Phophorylation: Primary Screen; activity change, % for hits at 50 µM; Neuro2A IGF-stimulated pAkt S473 HTRF, 20 min; active compounds read low; AID 651550, 2012; 360,000 tested, 0.32% active; in the data active = activity change below about -80%; inconclusive = mostly about -51% to -80%; note: % is set by controls: 0 for no effect and ±100 for the full control effect
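Neuro2A cells (4,500/well, DMEM with 0.5% FBS) were treated with compound at a single 50 µM final concentration, stimulated with 6 nM IGF for 20 min at 37 °C, and lysed. Phospho-Akt Ser473 was read by HTRF as 665/615 ratio ×10^4.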
RXFP1 agonist = qHTS Assay for Agonists of the Relaxin Receptor RXFP1 | Relaxin receptor 1 (Homo sapiens), Q9HBX9 | HEK293T-RXFP1 cAMP TR-FRET, 30 min; response scale: percent of porcine relaxin response, buffer zero | Potency, µM (top dose mostly 57.5 µM), for the others: top-dose activation, usual class: activators | 370,000 tested, 0.3% active; active = well fitted activation curve with a large enough effect; inconclusive = small, poorly fitted or top-dose-only effect; note: potency is the fitted concentration of half-maximal effect; % is set by controls: 0 for no effect and ±100 for the full control effect; nearly all actives have a fitted effect of over 60% in size
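HEK293 cells stably expressing RXFP1, treated 30 min at 37C with compounds plus PDE4 inhibitor Ro 20174; cAMP measured by HTRF TR-FRET. Normalized to buffer and 29 nM porcine relaxin; EC50 by Hill fit.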
gsp antagonist = qHTS for Antagonists of gsp, the Etiologic Mutation Responsible for Fibrous Dysplasia/McCune-Albright Syndrome: qHTS; 340,000 tested, 0.4% active; Potency, µM (doses to about 76.9 µM), without a hit: at the highest dose activity change, negative = inhibition, hits mostly inhibitors; gsp-mutant cells, cAMP HTRF, 30 min; calls by dose curve; cell line not stated here;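 note: intracellular cAMP measured with PDE inhibitor Ro 20-1724 present during compound exposure; potency is the fitted concentration of half-maximal effect; % is set by controls: 0 for no effect and ±100 for the full control effect; nearly all actives have a fitted effect of over 65% in size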
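G418-selected cells were plated in DMEM/10% FBS for 16-24 h at 37C, then treated with compounds plus the PDE inhibitor […] (300 uM solution added) for 30 min at 37C. Intracellular cAMP was measured by HTRF after 30 min lysis at room temperature.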
* hit, by the source's call; [ ] = another dose, or the depositor's remark.

For Cc1cccc(NC(=O)CCCCCN2C(=O)c3ccccc3C2=O)n1 the results were RXFP1 antag -15.2, gsp ag -42.4%, pAkt inh inactive, RXFP1 agonist 0.5% and gsp antagonist 0.0%.
For Oc1ccc(CNc2cccc(C(F)(F)F)c2)c2cccnc12 the results were RXFP1 agonist 0.5%.
For COc1cccc(-n2nnc3c(=O)n(CC(=O)NCC4CCCO4)cnc32)c1 (configuration not stated) the results were RXFP1 antag 12.9, gsp ag 11.2µM*, pAkt inh inactive, RXFP1 agonist 0.3% and gsp antagonist 20.7%.
CC(=O)c1ccc(N2CCN(C(=O)Nc3cn(CC(C)C)c(=O)c4ccccc34)CC2)cc1 was read as RXFP1 agonist 2.7%.
Cc1ccc(Cl)cc1-n1c(CCC(=O)O)ccc1-c1cccs1 was read as RXFP1 antag -5.7 and RXFP1 agonist 4.1%.
CCCCCCCCCCCCCCCC[N+](C)(C)CC was read as RXFP1 antag -86.8*, pAkt inh inactive, RXFP1 agonist 0.6% and gsp antagonist 7.4%.
`CCOC(=O)C1=C(COC(=O)/C=C/c2ccc(SC)cc2)NC(=O)NC1C` (configuration not stated) gave RXFP1 antag -75.9*, gsp ag 1.4%[15.4 µM], pAkt inh inactive, RXFP1 agonist 0.0% and gsp antagonist 0.1%.
Screening CC(=O)c1c(C)[nH]c(C(=O)OCC(=O)Nc2cc(S(=O)(=O)N3CCCC3)ccc2Cl)c1C returned RXFP1 antag -3.5, gsp ag 8.6%, pAkt inh inactive, RXFP1 agonist -0.9% and gsp antagonist -9.6%.
`Cc1nccn1CC(O)Cn1c2ccccc2c2ccccc21` (configuration not stated) gave RXFP1 antag -15.0, gsp ag -6.3%, pAkt inh -100.8%*, RXFP1 agonist -1.9% and gsp antagonist 0.8%.
Screening CCn1cc([N+](=O)[O-])c(C(=O)Nc2nc(-c3ccc(C)cc3)c(C)s2)n1 returned RXFP1 antag -6.7, gsp ag -50.7%, pAkt inh inactive, RXFP1 agonist -0.4% and gsp antagonist 0.7%.
`Oc1ccc(Nc2nc(N3CCCC3)c3ccccc3n2)cc1` gave RXFP1 antag -1.6, gsp ag 0.0%, pAkt inh inactive, RXFP1 agonist -0.2% and gsp antagonist 9.5%.
For COc1ccc(N=Nc2nc(-c3ccccc3)c(-c3ccccc3)[nH]2)cc1 the results were RXFP1 antag -17.2, gsp ag 4.8%[15.4 µM], pAkt inh inactive, RXFP1 agonist 4.5% and gsp antagonist inconclusive.
Screening Cc1onc(-c2ccccc2)c1-c1csc(N/N=C/c2ccccc2Cl)n1 returned RXFP1 antag inconclusive, gsp ag -1.5%, pAkt inh inactive, RXFP1 agonist -1.1% and gsp antagonist 2.0%.
COc1ccc(OCCN2C(=O)c3ccccc3C2=O)c([N+](=O)[O-])c1 was read as RXFP1 antag 4.2, gsp ag 10µM*, pAkt inh inactive, RXFP1 agonist -2.7% and gsp antagonist -7.1%.
Cc1ccccc1OCCCCn1c(CCNC(=O)C(C)(C)C)nc2ccccc21 was read as RXFP1 antag -62.8* and RXFP1 agonist -1.0%.
For O=C(Nc1nnc(CC(c2ccccc2)c2ccccc2)s1)c1ccco1 the results were RXFP1 antag -12.3, gsp ag -0.9%, pAkt inh -112.5%*, RXFP1 agonist 9.9% and gsp antagonist 4.7%.
For COc1ccc(/C=N\NC(=O)c2ccccc2OC)cc1COc1c(F)c(F)c(F)c(F)c1F the results were RXFP1 antag -18.8, gsp ag -6.2%[15.4 µM], pAkt inh inactive, RXFP1 agonist -1.6% and gsp antagonist 39.8µM*.
For Cc1cc(C)cc(NS(=O)(=O)c2ccc3c(c2)c(=O)n(C)c(=O)n3C)c1 the results were RXFP1 antag 6.8, gsp ag 25.1µM*, pAkt inh inactive, RXFP1 agonist 25.7% and gsp antagonist 1.2%.
Screening N#C/C(=C(/O)c1ccccc1F)c1nc2cc(C(F)(F)F)ccc2s1 returned RXFP1 antag -6.8, gsp ag 24.4%, pAkt inh inactive, RXFP1 agonist -0.1% and gsp antagonist inconclusive.
Screening COc1ccc(C)cc1NC(=O)CSc1nnc(COc2ccccc2)n1Cc1ccco1 returned RXFP1 antag -14.7, gsp ag 3.7%, pAkt inh -98.2%*, RXFP1 agonist 2.8% and gsp antagonist -7.8%.
Screening CC1(C)Cc2c(sc3nc(-c4cccs4)n(N)c(=O)c23)CO1 returned RXFP1 antag -36.4, gsp ag 7.3%, pAkt inh inactive, RXFP1 agonist 1.4% and gsp antagonist 31.6µM*.
Screening O=C(NCC(c1ccco1)N1CCc2ccccc21)C(=O)Nc1ccccc1F (configuration not stated) returned RXFP1 antag -24.8, gsp ag -55.1%, pAkt inh inactive, RXFP1 agonist 2.7% and gsp antagonist 1.3%.
Cc1ccc(C)c(NC(=O)Cn2c(=O)n(CC(=O)NCCc3ccccc3)c(=O)c3ccccc32)c1 was read as RXFP1 agonist 4.3%.
`CCc1ccc(OC(C)C(=O)N2CCC(c3nc4ccccc4o3)CC2)cc1` (configuration not stated) gave RXFP1 antag inconclusive and RXFP1 agonist -1.2%.
COc1ccccc1-n1cnnc1SCC(=O)NCc1cccs1 was read as RXFP1 antag -11.7, gsp ag -4.3%, pAkt inh -110.9%*, RXFP1 agonist 0.1% and gsp antagonist 0.5%.
For CCCCn1c(CN2CCN(C)CC2)nc2ccccc21 the results were RXFP1 antag -5.9, gsp ag 29.9%, pAkt inh -116.0%*, RXFP1 agonist 0.1% and gsp antagonist 7.8%.
Screening CCN1CCc2c(sc(NC(=S)NC(=O)c3ccc(Cl)cc3)c2C(N)=O)C1 returned RXFP1 antag -110.3*, gsp ag 11.3%[15.4 µM], pAkt inh inactive, RXFP1 agonist -6.1% and gsp antagonist -18.0%.
`CCSc1nc(=S)cc(C)[nH]1` gave RXFP1 antag -75.2*, gsp ag inconclusive, pAkt inh inactive, RXFP1 agonist 2.1% and gsp antagonist -10.4%.
For OC(COC(c1ccccc1)c1ccccc1)CN1CCc2ccccc2C1 (configuration not stated) the results were RXFP1 antag -17.9, gsp ag -20.5%, pAkt inh inactive, RXFP1 agonist -0.1% and gsp antagonist -2.6%.
For COc1ccccc1N(CC(=O)NC1CCCC1)C(=O)c1csnn1 the results were RXFP1 antag 4.0, gsp ag -29.2%, pAkt inh -121.1%*, RXFP1 agonist 2.2% and gsp antagonist 4.8%.
